The list is not random: actives were taken first. Their share in the collection is about 2.1%.
Arbovirus anti = arbovirus infection inhibition. inhibition, % at 10 µM. 0.37% of 200,000 active. arbovirus infection cell-based antiviral screen. AID 1251; in the data active = inhibition above about 30%
HMGR II inh = blocks class II HMG-CoA reductase of Enterococcus faecalis; purified E. faecalis HMGR, NADPH absorbance 340 nm kinetic; inhibition, % at 10 µM; 0.41% of 190,000 active;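 active = inhibition above a set limit, the median over all tested compounds plus 3 SD, cut at about 9.5% in these data; inconclusive = no clear call, values can overlap the other calls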;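 note: enzyme runs in reverse so mevalonate oxidation gives rising NADPH absorbance; 0% = complete reaction with DMSO and 100% = background rate lacking mevalonate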
HSV replic up = HSV replication enhancement | HSV replication augmentation in cells, fold increase | maximum fold increase | 0.005% of 220,000 active | AID 1956; in the data active = maximum fold increase above about 1.5; inconclusive = no clear call, values can overlap the other calls; tested in PC3 cells
m-calpain inh = blocks pig calpain II enzyme activity. inhibition, % at 16 µM. 0.37% of 220,000 active. purified calpain II, fluorogenic peptide substrate, 30 min. AID 1236;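 active = inhibition above about 50%, limit read from the data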
ROMK primary = human ROMK K+ channel modulation, primary screen. P48048. Tet-inducible ROMK, thallium flux fluorescence; actives lie on both sides. B-score at 10 µM. 2% of 130,000 active. AID 1918;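 active = signal ratio slope over the read window, or its plate-corrected B-score, at least 3 SD from the plate mean, either direction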;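 note: B-score of the F/F0 ratio slope over 7 to 12 s after thallium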
Target sequence (P48048 whole entry, looked up): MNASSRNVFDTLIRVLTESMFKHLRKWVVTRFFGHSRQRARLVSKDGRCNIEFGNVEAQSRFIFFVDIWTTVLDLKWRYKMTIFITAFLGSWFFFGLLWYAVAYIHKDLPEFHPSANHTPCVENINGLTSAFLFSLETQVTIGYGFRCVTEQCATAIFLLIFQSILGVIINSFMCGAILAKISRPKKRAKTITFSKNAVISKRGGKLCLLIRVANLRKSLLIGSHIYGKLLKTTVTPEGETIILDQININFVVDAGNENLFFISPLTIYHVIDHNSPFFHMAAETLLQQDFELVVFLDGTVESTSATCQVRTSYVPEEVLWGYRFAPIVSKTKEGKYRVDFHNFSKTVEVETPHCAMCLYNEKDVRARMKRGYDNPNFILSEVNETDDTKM
ROMK hit retest = confirmation of human ROMK potassium channel modulators. shares compounds with ROMK primary. AID 1917. ROMK thallium flux, fluorescence ratio; hits give low values. normalized thallium flux (F/F0 slope) at 10 µM. 54% of 3,000 active;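 active = Flux at 10 µM at least 3 SD below or above vehicle control mean in one or both replicates; inconclusive = no clear call, values can overlap the other calls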
* hit, by the source's call; i = inactive; ? = inconclusive; . = not tested or not shown.

SMILES	Arbovirus anti	HMGR II inh	HSV replic up	m-calpain inh	ROMK primary	ROMK hit retest
COc1ccc(-c2cc3ccccc3n2CC(O)CN2CCC(C)CC2)cc1 (configuration not stated)	21.5	2.2	i	4.6	-1.97*	0.0571*
CCc1ccc(/C=C2\Oc3c(ccc(O)c3CN3CCN(C)CC3)C2=O)cc1	.	.	i	-166.3	-8.13*	0.0461*
COc1ccccc1C(=O)NCCNC(=O)c1ccco1	1.4	-0.9	i	15.1	-0.354	0.0765
Cc1nn(-c2ccccc2)c(Cl)c1/C=C1\SC(=S)N(CCCCCC(=O)O)C1=O	.	.	i	28.1	.	.
COc1ccccc1NC(=O)Nc1ccccc1N1CCOCC1	.	.	i	-11.0	-1.45	.
CC(C)Cn1nc(NC(=O)c2cccs2)c2cc3ccccc3nc21	.	.	i	-13.9	.	.
COc1ccccc1-c1cc(C(F)(F)F)nc(S(C)(=O)=O)n1	-45.7	-3.8	.	-206.5	-3.86*	0.0599*
CC(=O)c1c(C)[nH]c(C(=O)Nc2nc(C)cs2)c1C	-12.6	4.8	i	-10.0	2.83*	0.0858
COc1cccc(C(=O)N2CCN(C3CCN(Cc4ccccc4)CC3)CC2)c1OC	.	.	i	2.2	.	.
O=C(O)CCCCCCC1C(=O)NC(=O)N1CCC(O)C1CCCCC1 (configuration not stated)	-3.1	16.6*	i	-1.6	4.02*	?
Cc1cccc(OCc2n(CC(=O)OC3CC(C)CCC3C(C)C)c3ccccc3[n+]2C)c1 (configuration not stated)	-28.9	-3.5	i	-22.8	-6.2*	0.0374*
Cc1cc(N2CCCC2)ccc1/C=C1\NC(=S)N(C)C1=O	4.5	-4.5	?	-10.2	-3.16*	0.025*
c1cc2c3c(cccc3c1)C(N1CCOCC1)=N2	.	.	i	21.8	.	.
CN1C(=O)c2ccc(N3CCCC3)cc2C1=O	1.4	-2.5	i	7.4	.	.
CC1=Nc2ccccc2/C1=C/c1c(N)n2c(S(=O)(=O)CC(C)C)nsc2nc1=O	5.6	-2.7	i	5.5	-1.64	.
COc1ccccc1-n1cc(CN2CCN(CC=C(C)C)C(CCO)C2)cn1 (configuration not stated)	.	.	i	-39.2	.	.
COCCn1c(SCC(=O)Nc2cc(C)on2)nnc1-c1ccco1	-0.3	-1.5	i	-4.5	0.631	.
COc1ccc(-c2cc3ccccc3n2CC(O)Cn2nc(C)cc2C)cc1 (configuration not stated)	27.8	-4.5	i	-60.9	.	.
COc1ccc(-n2c(O)c(/C=N/NS(=O)(=O)c3ccc(C)cc3)c3ccccc3c2=O)cc1OC	6.0	-3.0	?	-48.5	-5.05*	?
COc1ccc2c(c1)[nH]c1c(N3CCSCC3)ncnc12	.	.	i	-7.0	.	?
CCC(C)(C(=O)NC1CCCCC1)N(CC1CCCO1)C(=O)Cc1cccs1 (configuration not stated)	-3.1	0.8	i	-7.7	-7.8*	0.0746
Cn1cc(Br)c(NC(=O)/C=C/C(=O)O)n1	.	.	.	-7.4	-0.322	.
COc1cccc(/C=c2\sc3nc(-c4cccs4)nn3c2=O)c1OC	14.2	-4.6	.	-14.7	.	0.082
CCN(Cc1ccccc1)C(=O)CS(=O)(=O)c1ccccc1	-2.4	0.5	i	4.4	.	.
O=c1nc(/C=C/c2cc([N+](=O)[O-])ccc2Cl)cc(C(F)(F)F)[nH]1	-41.4	-0.4	i	-23.8	-6.05*	0.0403*
SMILES	Arbovirus anti	HMGR II inh	HSV replic up	m-calpain inh	ROMK primary	ROMK hit retest
O=c1ccn(Cc2ccc(F)cc2)c2ccnc(C(F)(F)F)c12	20.9	-3.7	i	23.2	-0.424	.
Cc1ccc(/C=C2\Oc3c(ccc(O)c3CN3CCN(C)CC3)C2=O)cc1	3.9	-2.1	.	i	.	.
CCOC(=O)c1c(CSCc2ccccc2)oc2ccc(O)c(CN(C)C)c12	.	.	i	14.5	.	0.0607*
COc1ccc(C2C(C#N)=C(N)Oc3c2ccc2cccnc32)cc1OC (configuration not stated)	-17.8	-1.6	i	-7.8	6.72*	0.0774
COC(=O)c1ccccc1NC(=O)CC#N	6.8	-7.5	i	-23.6	.	0.073
CC(C)CC(C(=O)N1CCc2ccccc2C1)N1C(=O)c2ccccc2C1=O (configuration not stated)	-17.1	0.2	i	-14.0	-3.47*	0.0568*
O=c1[nH]cc(C(F)(F)F)cc1NS(=O)(=O)c1ccccc1[N+](=O)[O-]	16.2	-4.1	i	23.9	0.0839	.
C=CCNc1oc(-c2cccs2)nc1S(=O)(=O)c1ccccc1	-0.8	-1.1	i	-0.1	-0.703	.
Cc1cccc(OC(=O)Cn2c(C(F)(F)F)nc3ccccc32)c1	13.9	4.8	.	-1.9	-0.742	.
Cc1nnc(SCC(=O)NC(=O)Nc2ccc3c(c2)OCCO3)n1N	.	.	i	4.0	.	.
Cc1ccc(OCCn2c(CCCO)nc3ccccc32)cc1	1.6	-9.7	i	1.1	-1.04	.
Cc1ccc(CSCCNC(=O)c2ccc(Cl)c(S(=O)(=O)N3CCOCC3)c2)cc1	-25.1	0.1	i	19.1	-3.96*	0.0741
c1cc2c3c(cccc3c1)NC1(CCC3(CC1)Nc1cccc4cccc(c14)N3)N2	.	.	i	-324.4	.	0.0495*
CCC1CCCCN1C(=O)CSc1nc2ccsc2c(=O)n1Cc1ccccc1 (configuration not stated)	-14.4	1.9	i	18.3	-3.09*	0.0595*
CC(C)(C)NC(=O)NC(=O)CSc1n[nH]c(-c2ccccc2Br)n1	12.5	-2.9	.	5.4	-0.969	.
CC(C)CC(=O)/C(=C\c1ccc(Cl)cc1Cl)n1cncn1	-44.9	-3.0	i	6.5	-7.07*	0.0464*
N#Cc1c(NCCN)nc(NCc2ccccc2)c2c1CCN(Cc1ccccc1)C2	.	.	i	.	.	.
N#C/C(=C\c1ccncc1)c1nc2ccccc2[nH]1	-2.5	-1.5	i	25.3	-5.24*	0.0511*
Cc1sc2cc3c(c(C(=O)c4ccccc4)[n+]2c1C)-c1cccc2cccc-3c12	-23.2	-8.8	i	-43.1	-3.08*	0.0546*
O=c1nc(/C=C/c2cccn2-c2ccc([N+](=O)[O-])cc2)cc(C(F)(F)F)[nH]1	10.9	-4.2	i	-51.7	0.275	.
CC(C)CCN(C(=S)Nc1cccc(F)c1)C1CCN(C(C)C)CC1	10.6	-1.0	i	14.6	-1.27	.
CN(C)c1ccc(N=Cc2nc(-c3ccccc3)oc2OC(=O)c2ccccc2)cc1	8.7	-1.2	i	-50.8	.	.
CCCC(C(=O)NC1CCCC1)N(Cc1cccs1)C(=O)c1snc(C(N)=O)c1N (configuration not stated)	1.9	-3.8	i	-20.8	.	0.0748
CCn1c(C)cs/c1=N\C(=S)Nc1ccccc1C	4.5	0.3	i	19.7	3.23*	0.0696
COc1cccc(CC2(CO)CCCN(Cc3ccc(CN4CCCCC4)s3)C2)c1 (configuration not stated)	13.9	-4.7	i	20.8	0.0642	.
c1cc2c3c(cccc3c1)NC1(CCCCCC1)N2	-11.2	-0.9	i	-212.9	.	.
O=[N+]([O-])c1ccc(Nc2ccccc2)nc1	-7.9	-5.6	i	9.8	-0.779	.
O=C(COC(=O)c1ccc(Cl)nc1)c1ccc2c(c1)OCCO2	2.8	-4.3	i	-16.8	-2.18*	0.0723
